In the library only some 21% were active in any assay of this set; here they are far more common.
Pf growth 48h: P. falciparum growth inhibition at 48 hours (one generation) | AID 504832 | 310,000 tested, 5.9% active | P. falciparum luciferase growth in erythrocytes, 48 h | Potency, µM (top dose mostly 28.7 µM), usual class: inhibitors
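Parasite viability was followed by luminescence of a genomically integrated firefly luciferase. Cultures held 0.1% parasitemia at 2% hematocrit (final), incubated under 5% CO2 at 37 C.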
Pf growth 96h: P. falciparum growth inhibition at 96 hours; P. falciparum luciferase reporter growth, 96 h; Potency, µM (top dose mostly 28.7 µM), actives largely listed as inhibitors; 320,000 tested, 6.9% active; AID 504834
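Cell-based qHTS: luciferase-tagged P. falciparum in erythrocytes (2% hematocrit, 0.05% parasitemia final) incubated with compounds for 96 hours, 37 C, 5% CO2; luciferase detection reagent then added and luminescence measured.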
CHX counter: affects cycloheximide protein synthesis inhibition readout, counter-screen; 300,000 tested, 12% active; max response, %; AID 2314; cell reporter, cycloheximide protein synthesis inhibition counterscreen; in the data active = max response mostly above about 13%, no sharp cut-off; inactive = mostly below about 14%; also: read at 38.3 µM for the half of the compounds with a filed dose
NS1 inh: blocks influenza NS1 protein function. AID 2326. 270,000 tested, 0.4% active. Potency, µM (doses to about 46.1 µM); calls by dose curve; also: actives are rising curves; nearly all actives have a fitted effect of over 50% in size
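Read-out: OD600 growth recovery of NS1-expressing budding yeast. Cells grown overnight at 30C in -URA glucose medium, washed, resuspended and diluted 1:100 in 2% galactose assay medium, pH 6.0. Same strain lacking NS1 served as positive control.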
SARS PLpro yeast: inhibitors of SARS-CoV papain-like protease in yeast | S. cerevisiae expressing SARS-CoV PLpro, growth rescue | Potency, µM (doses to about 32.9 µM), most hits filed as activators | 330,000 tested, 0.19% active; calls by dose curve; also: nearly all actives have a fitted effect of over 55% in size
Shiga toxin inh: Shiga toxin inhibition; AID 2315; 290,000 tested, 9.2% active; Vero cells, Shiga toxin protein synthesis inhibition reporter; inhibition, % at 38.7 µM; in the data active = inhibition mostly above about 28%, no sharp cut-off; inactive = mostly below about 43%
A number is an active result; n = inactive; u = inconclusive; x = not tested or not shown; ! = not active in a repeat. Unless noted, calls follow the shape of the dose curve; as a rule, active = well fitted inhibition curve with a large enough effect; inconclusive = small, poorly fitted or top-dose-only effect, or another doubt; inactive = no such curve, though single readings can be large or run the other way.

SMILES | Pf growth 48h | Pf growth 96h | CHX counter | NS1 inh | SARS PLpro yeast | Shiga toxin inh
COc1cccc(N2CCN(C(=O)C3CCN(S(=O)(=O)c4ccc5c(c4)oc(=O)n5C)CC3)CC2)c1 | u | n | n | n | n | n
COc1cccc(C(=O)Oc2ccc(N3C(=O)CCC3=O)c(C)c2)c1 | n | n | n | n | n | n
S=C1Nc2ccccc2Sc2ccc(Cl)cc21 | u | u | n | n | n | n
Cc1cccc2c(C(=O)N3CCCCC3)cc(-c3ccccc3)nc12 | 9.3µM | n | n | n | n | n
O=C(NC1CCCCC1)C(c1cccs1)N(C(=O)Cc1c[nH]c2ccccc12)c1ccc(F)cc1 (stereo not drawn) | n | u | n | n | n | n
CCc1nnc(NC(=O)c2ccc(COc3ccc(C)cc3)o2)s1 | n | u | n | n | n | n
CCCCCC(=O)N/N=C/c1ccco1 | n | 13.1µM | n | n | n | n
COc1ccc(-c2csc(=Nc3ccccc3)n2CCO)cc1 | n | n | 16 | n | n | 41
Cc1cccc(/C(N)=N/OC(=O)COc2ccc(Cl)cc2)c1 | u | 2.9µM | n | x | n | n
CCOC(=O)c1sc(NC(=O)Cc2c(F)cccc2Cl)nc1C | u | n | 30 | x | n | 75
Cc1ccc(OCC(=O)Nc2cccc(-c3nnc(-c4ccccc4)o3)c2)c(C)c1 | n | u | n | n | n | n
O=C1CSC(=S)N1/N=C/C=C/c1ccccc1 | n | n | n | n | n | n
COc1ccc(Cc2nc3ccc(C(=O)NC(C)Cc4ncccc4C)cc3o2)cc1OC (stereo not drawn) | u | n | 29.7 | n | n | n
CC1CC(C)CN(C(=O)CN(C)S(=O)(=O)c2ccc3c(c2)c(=O)n(C)c(=O)n3C)C1 (stereo not drawn) | n | n | n | n | n | n
CCCC(C)NC(=O)CN1C(=O)NC2(CCc3ccccc32)C1=O (stereo not drawn) | n | n | n | n | n | n
CCOC(=O)C1(Cc2cccc(F)c2)CCN(C(=O)c2cnccn2)CC1 | n | u | n | n | n | n
COc1ccccc1NC(=O)c1c[nH]c2ccccc12 | n | n | 34 | n | n | 52
COc1ccc(C(CC(=O)Nc2cc(OC)cc(OC)c2)n2cccc2)cc1 (stereo not drawn) | 13µM | u | n | n | n | n
Cc1ccc(-c2cc(C(=O)N3CCN(c4ccccc4O)CC3)c3ccccc3n2)o1 | u | 13.1µM | 35.3 | n | n | 65.8
CCOC(=O)Cn1c(=O)oc2cc(S(=O)(=O)NCc3ccccn3)ccc21 | x | 11.7µM | n | n | n | n
CSc1cccc(NC(=O)c2nnn(Cc3ccccc3)c2N)c1 | 9.3µM | n | n | n | n | n
COc1ccc(N(C)S(=O)(=O)c2ccc3c(c2)oc(=O)n3C)cc1 | n | 7.4µM | n | n | n | n
COC(=O)c1nnn(Cc2ccccc2)c1N | n | n | n | n | n | n
Cc1ccc(NS(=O)(=O)c2ccc3c(c2)CC(=O)N3)cc1C | n | u | n | u | n | n
c1ccc(CSc2ncn[nH]2)nc1 | n | 5.2µM | n | n | n | n
SMILES | Pf growth 48h | Pf growth 96h | CHX counter | NS1 inh | SARS PLpro yeast | Shiga toxin inh
COc1ccc(C(=O)O/N=C(\N)c2ccccc2)cc1 | n | n | n | n | n | n
C/C(=N\NC(=O)c1ccccc1NC(=O)c1ccc(Cl)cc1)c1ccncc1 | n | u | n | x | n | n
Cn1cnnc1SCc1ccc(C(=O)NN)cc1 | n | n | 45 | n | n | n
O=C(CSc1nnc(C2COc3ccccc3O2)o1)N1CCN(c2ccccc2)CC1 (stereo not drawn) | n | n | n | n | n | n
NC1CCCCC1N=Cc1c(O)n(CCc2ccc(F)cc2)c(=O)[nH]c1=O (stereo not drawn) | u | 4.7µM | n | u | n | n
CCC(C)N(C(=O)COC(=O)CNC(=O)c1sc2ccccc2c1Cl)C1CCS(=O)(=O)C1 (stereo not drawn) | n | n | 46 | n | n | n
COc1ccc(S(=O)(=O)N2CCOCC2)cc1NC(=O)c1cccs1 | n | n | x | x | n | x
COc1ccc(-c2cc3c(=O)n(CC(=O)Nc4cccc(Cl)c4)nc(C)n3n2)cc1 | n | u | n | n | n | n
O=S(=O)(Nc1ccc(-c2csc(-c3ccccc3)n2)cc1)c1ccccc1 | n | 0.66µM | n | n | n | n
CCc1nnc(NC(=O)CN2CCN(Cc3cccc(OC)c3)CC2)s1 | n | n | n | n | n | n
NC(=O)c1c[nH]c2ccccc12 | u | n | n | n | n | n
c1ccc(N2CCN(c3cnccn3)CC2)nc1 | n | n | n | n | n | n
O=C(Nc1ccccc1)c1nnn(Cc2ccccc2)c1NC(=O)C(F)(F)F | n | n | 45 | n | n | 79
O=C(O)c1ccc(CSc2ncn[nH]2)cc1 | u | u | n | n | n | n
CC(=NCCc1ccccc1)C1=C(O)CCC1=O | x | n | n | n | n | n
CS(=O)(=O)NNC(=O)c1cc2cc3ccccc3nc2s1 | n | 4.7µM | n | x | n | 53
COc1cccc(N2CCN(S(=O)(=O)c3ccc4c(c3)oc(=O)n4C)CC2)c1 | n | u | 17 | n | n | n
CCSc1nnc(NC(=O)c2cccs2)s1 | n | n | 35.0 | n | n | 100.8
O=C(NC(=S)NC1CCCCC1)c1ccc(F)cc1 | n | n | 48 | n | n | 117
O=C(Nc1ccc(F)cc1F)NC1CCCCCCC1 | n | n | 37 | n | n | 96
NS(=O)(=O)c1ccc(CCNC(=O)CCCCCn2c(=S)[nH]c3ccc(Br)cc3c2=O)cc1 | u | n | n | x | n | n
O=C(NCCCn1ccnc1)C(Cc1ccccc1)N1C(=O)c2ccccc2C1=O (stereo not drawn) | n | x | n | n | n | n
N#Cc1cc(C#N)c(N2CCN(c3ccccn3)CC2)nc1N | n | n | 44 | n | n | 60
CN(Cc1cccs1)C(=O)CN1CCN(S(=O)(=O)c2ccc3c(c2)OCCCO3)CC1 | n | n | x | x | n | x
Brc1ccc(OCc2ccccc2)c(CNCc2ccncc2)c1 | 9.3µM | 0.41µM | n | n | n | n
SMILES | Pf growth 48h | Pf growth 96h | CHX counter | NS1 inh | SARS PLpro yeast | Shiga toxin inh
Ic1ccc2c(c1)N(c1ccccc1)c1cc(Nc3ccc4nc5ccc(I)cc5[n+](-c5ccccc5)c4c3)ccc1N2 | x | x | x | n | x | x
CN(Cc1ccco1)C(=O)c1c[nH]c2ccc(S(=O)(=O)Nc3ccc4c(c3)OCCO4)cc2c1=O | n | n | 18 | n | n | n
Cc1ccc(CNC(=O)CSc2ncc(C(=O)Nc3ccccc3)c(=O)n2C)cc1 | n | n | x | x | n | x
Cc1cc(N=NC(=O)c2ccccc2)ccc1O | n | n | n | n | n | n
CCc1ccc(C(=O)N/N=C(\C)c2ccncc2)s1 | n | u | 37 | n | n | 70
Cc1ccc2oc(=O)n(CCCOc3ccccc3C)c2c1 | n | n | 16 | n | n | 45
Cc1ccc(S(=O)(=O)N2CCOCC2)cc1NC(=O)CSc1nc(N)cc(N)n1 | n | n | x | x | n | x
COc1ccc(C(=O)N/N=C/c2ccccn2)cc1OC | u | u | n | x | n | n
